Experimental data from the supplement of paper PMC13380429.

Test system: Vero E6 infected with SARS-CoV-2
Assay: inhibition of SARS-CoV-2 cytopathic effect; higher = more antiviral protection, active = above 15
Details: 48 h

Measured: inhibition of SARS-CoV-2 cytopathic effect

CC(=O)OCC(=O)[C@@]1(OC(C)=O)[C@@H](C)C[C@H]2[C@@H]3C[C@H](F)C4=CC(=O)C=C[C@]4(C)[C@@]3(F)[C@@H](O)C[C@@]21C [diflorasone-diacetate]
inactive: 1 nM 3.78% | 8.33 nM 2.43% | 100 nM 1.22% | 833.33 nM 0.13% | 10000 nM 1.53%

CCCN1CCCC(c2cccc(O)c2)C1 (stereo in doubt) [preclamol]
inactive: 1 nM -0.2% | 8.33 nM -0.3% | 100 nM 0.42% | 833.33 nM 1.02% | 10000 nM -1.58%

CC(=O)O/N=C1\C(=O)N(Cc2cc(Cl)ccc2Cl)c2ccc(Cl)cc21
inactive: 1 nM -1.23% | 8.33 nM 0.39% | 100 nM 0.49% | 833.33 nM 3.77% | 10000 nM 4.47%

CCCCc1nc2cc(/C=C/C(=O)NO)ccc2n1CCN(CC)CC
inactive: 1 nM 2.32% | 8.33 nM -0.4% | 100 nM -5.57% | 833.33 nM -20.5% | 10000 nM -27.9%

NCCC(O)(P(=O)(O)O)P(=O)(O)O [pamidronate]
inactive: 1 nM -0.49% | 8.33 nM 2.17% | 100 nM -0.58% | 833.33 nM -3.14% | 10000 nM -1.25%

COc1cc(-c2ncn(/C=C\C(=O)OC(C)C)n2)cc(C(F)(F)F)c1
inactive: 1 nM -1.83% | 8.33 nM -2.94% | 100 nM -8.02% | 833.33 nM -12.1% | 10000 nM -11.7%

CC(=O)[C@H]1CC[C@H]2[C@@H]3CC[C@H]4C[C@H](O)CC[C@]4(C)[C@H]3C(=O)C[C@]12C [alfaxalone]
inactive: 1 nM -1.46% | 8.33 nM 0.56% | 100 nM -1.95% | 833.33 nM -1.55% | 10000 nM -4.57%

O=C(Nc1ccc(C(F)(F)F)cn1)N1CCN(c2ncccc2C(F)(F)F)CC1
inactive: 1 nM -2.83% | 8.33 nM 0.93% | 100 nM 1.25% | 833.33 nM 1.49% | 10000 nM -0.71%

CN(C)/N=N/c1[nH]cnc1C(N)=O [dacarbazine]
inactive: 1 nM 2.03% | 8.33 nM 1.02% | 100 nM 2.4% | 833.33 nM 2.07% | 10000 nM -3.02%
